Most compounds without a hit are left out; they make up all but 6.8% or so of the library.
HCV NS3h FP: blocks HCV NS3 helicase binding to DNA. NS3h Cy5-dT15 DNA binding, fluorescence polarization. inhibition, % at 100 µM. 16,000 compounds, 1.6% hits;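 active = inhibition above the average over every tested compound plus 3 SD, cut at about 40% in these data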
Cy5 interf NS3h: enhances or quenches Cy5 fluorescence in NS3h assay. AID 720488. Cy5-dT15 DNA with NS3h, fluorescence interference; actives lie on both sides; signal over control mean, under 1 quenches. fluorescence interference ratio at 100 µM. 16,000 compounds, 6% hits;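 active = compound fluorescence over control fluorescence at most 0.8, a quencher, or at least a set upper limit, an enhancer; inactive = ratio between 0.8 and the set upper limit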
Active calls of the source: *.

SMILES | HCV NS3h FP | Cy5 interf NS3h
COc1ccc(NC(=O)CN(c2ccc(Cl)cc2)S(=O)(=O)c2ccccc2)cc1 | 11 | 1
CCC1=NN2C(=N)/C(=C/c3ccc(OCc4ccccc4F)c(OC)c3)C(=O)N=C2S1 | 34 | 1
CCc1ccc(OCC(=O)Nc2cccc(OC)c2)cc1 | 14 | 0.74*
COc1ccc(OC)c(NC(=O)c2ccc3c(c2)C(=O)N(c2ccc(Cl)cc2)C3=O)c1 | 1 | 1
O=C(NCCNc1ccccc1[N+](=O)[O-])c1ccc(Br)cc1 | 8 | 0.92
CCCC(=O)NS(=O)(=O)c1ccc(NS(=O)(=O)c2ccc(C)cc2)cc1 | -1 | 1
CC(=O)Oc1cc2ccccc2cc1-c1nc2n(n1)C(=O)CCS2 | 11 | 0.96
COc1ccc(NC(=O)c2cc(OC)c(OC)c(OC)c2)cc1OC | 2 | 0.87
COc1cccc(C(=O)Nc2ccc3oc(-c4ccc(F)cc4Cl)nc3c2)c1 | -16 | 1.1
O=C1NC(=S)NC(=O)C1=Cc1ccc(O)c(Cl)c1 | 45* | 1
Cc1ccc(N2C(=O)/C(=C/C=C/c3ccccc3)C(=O)NC2=S)cc1 | 34 | 0.72*
O=C(NC(=S)Nc1cccc(NC(=O)c2ccco2)c1)c1ccco1 | 42* | 0.86
O=C1/C(=C\c2ccc(-c3ccccc3Cl)o2)SC(=S)N1Cc1ccccc1 | 1 | 1
CC(Sc1ccc(Cl)cc1)C(=O)NCCc1ccccc1 (centres undefined) | 10 | 0.99
CCOc1ccc(C(=O)Nc2ccc(-c3cc4ccccc4oc3=O)c(C)c2)cc1Cl | -2 | 0.96
COc1cccc(N2C(=O)C(=O)C(=C(O)c3ccccc3)C2c2ccc(F)cc2)c1 (centres undefined) | 5 | 0.96
COc1cc(/C=C2/SC(=S)N(c3ccccc3)C2=O)ccc1OC(=O)c1cccc(C)c1 | 0 | 0.67*
CCOc1ccc(NC(=S)NC(=O)/C=C/c2ccc(C)cc2)c([N+](=O)[O-])c1 | 12 | 0.93
O=C(Nc1cccnc1)c1cccc(Cl)c1Cl | 13 | 0.72*
O=C(COc1cccc2ccccc12)NCc1ccco1 | 4 | 0.89
C/C(=N\N)c1ccc(-c2ccccc2)cc1 | 2 | 1
Cc1cccc(C)c1NC(=O)CO/N=C(/N)c1nonc1N | 15 | 0.71*
CCN(C(=O)c1ccccc1Cl)c1ccccc1 | 7 | 0.67*
Cc1ccc(N2C(=O)CC(NCCc3ccccn3)C2=O)cc1 (centres undefined) | 3 | 1.1
COc1ccc(OCC(=O)Nc2cccc(C(C)=O)c2)cc1 | 5 | 1.1
SMILES | HCV NS3h FP | Cy5 interf NS3h
CN1CCN(C(=O)CCCN2C(=O)/C(=C/c3cccs3)SC2=S)CC1 | 5 | 0.97
Cc1c(Cl)cccc1NC(=O)Cn1cnc([N+](=O)[O-])n1 | 5 | 1.1
COC(=O)c1nnn(-c2cc3nccnc3cc2F)c1C(=O)OC | 6 | 0.72*
COc1ccc(Br)cc1/C=C1/SC(=S)N(Cc2ccccc2)C1=O | 1 | 0.69*
Cc1ccc(CNC(=O)C(=O)N2CCCC2)cc1 | 4 | 1.3*
O=[N+]([O-])c1cccc(S(=O)(=O)Nc2ccc(Br)cc2)c1 | 3 | 1
Cc1ccc(OCCNc2cc(N3CCN(C)CC3)ccc2[N+](=O)[O-])cc1C | 21 | 0.61*
COc1ccc(N2C(=O)/C(=C\c3ccccc3C)SC2=S)cc1 | 10 | 1.2*
Cc1cc(Br)cc(C)c1NC(=O)COc1ccccc1 | 20 | 1
C=CCN1C(=O)/C(=C/c2ccccc2OCc2ccccc2Cl)SC1=S | 10 | 0.65*
O=[N+]([O-])c1ccc(Cl)cc1NCCOc1ccc(F)cc1 | 21 | 0.69*
CNS(=O)(=O)c1cc(O)c2c(S(=O)(=O)NC)cc(S(=O)(=O)NC)cc2c1 | -5 | 0.91
Cc1ccsc1/C=C1\SC(=O)NC1=O | 31 | 0.99
COc1ccc(NC(=O)c2ccc(C)c(C)c2)c(OC)c1 | 8 | 0.97
COc1ccc(C2N(c3ccccc3)CCN2c2ccccc2)cc1O | 11 | 0.75*
Cc1ccc(-n2nc(C)c3c(=O)oc(C)cc32)cc1 | 1 | 1
Clc1cccc(-c2ncnn2-c2cccc(Cl)c2)c1 | 4 | 1
Cc1ccc(C)c(S(=O)(=O)Nc2c(C)n(C)n(-c3ccccc3)c2=O)c1 | 5 | 0.99
COc1ccccc1C/C(N)=N\OC(=O)COc1ccc(C)cc1 | 18 | 0.97
COc1cc(/C=C2/SC(=S)NC2=O)ccc1OC(=O)c1cccc(Br)c1 | 16 | 0.76*
S=c1[nH]nc(-c2cccc(Cl)c2)n1-c1ccccc1 | -10 | 1
Cc1ccc(N2C(=O)C(Cl)=C(N3CCN(c4ccccc4)CC3)C2=O)c(C)c1 | 14 | 1.1
CC(C)=NNc1nc2sc3c(c2c(=O)n1-c1ccc(C)cc1)CC(C)(C)OC3 | 0 | 1
CC1=NOC(=O)/C1=C/c1ccc(OCc2ccc(F)cc2)cc1 | 13 | 1
O=C(CSc1cc(Cl)ccc1Cl)Nc1cccc(Br)c1 | 7 | 0.93
SMILES | HCV NS3h FP | Cy5 interf NS3h
O=C(C1=C(O)C(=O)N(c2ncc(S(=O)(=O)c3ccc([N+](=O)[O-])cc3)s2)C1c1ccc(F)cc1)c1ccco1 (centres undefined) | 11 | 0.79*
Cc1ccc(C(=O)N/C(=C\c2ccc(Cl)cc2)C(=O)NCC(C)C)cc1 | 41* | 0.96
CCc1ccc(N2NC(=O)CC2=O)cc1 | 10 | 0.73*
CN1CCN(c2ccc(/C=C3\NC(=S)NC3=O)cc2[N+](=O)[O-])CC1 | 1 | 0.61*
CC(=O)CC(C)(C)Nc1ccccc1 | 6 | 0.74*
CCN1C(=O)/C(=C\c2ccccc2OCCOc2cccc(OC)c2)SC1=S | 7 | 1
Nc1ccc(-c2cc(-c3ccc(N)cc3)nc(-c3ccc(N)cc3)n2)cc1 | 21 | 0.97
Cc1ccc(-c2[nH]n3c(=O)cc(-c4ccc([N+](=O)[O-])cc4)nc3c2C)cc1 | -6 | 0.79*
O=S(=O)(Nc1ccc(O)cc1)c1ccc(Br)cc1 | 1 | 1
CC1CCCC(C)N1C(=O)c1nn2c(c1Cl)NC(c1cccs1)CC2C(F)(F)F (centres undefined) | 9 | 0.99
CCCc1cc2c(-c3ccccc3)cc(=O)oc2cc1OCC(=O)O | 0 | 1.1
COC(=O)C1=C(C)N(c2cccc(C)c2)C(=O)/C1=C\c1ccc(C(=O)O)cc1 | 10 | 0.83
CCOc1ccccc1NC(=O)c1ccc([N+](=O)[O-])cc1 | -7 | 1
COc1cc(/C=C2\SC(=S)NC2=O)ccc1Oc1ccc([N+](=O)[O-])cn1 | -3 | 0.89
O=C(Nc1nnc(C23CC4CC(CC(C4)C2)C3)s1)c1cccs1 | 12 | 1
Cc1ccc(Cn2c(NC(=O)c3ccc(Cl)cc3)nc3ccccc32)cc1 | -11 | 0.84
COc1cc(/C=C2\SC(=S)N(C)C2=O)ccc1OC(=O)c1cccc(C)c1 | 14 | 1
O=C1C(=Cc2c(NCCO)nc3ccccn3c2=O)SC(=S)N1Cc1ccco1 | 3 | 0.89
CC(C)(C)CC(C)(C)NC(=O)CSc1nc2ccccc2o1 | 6 | 0.91
